Consider 8 sequences from paper PMC7862700, “An all-to-all approach to the identification of sequence-specific readers for epigenetic DNA modifications on cytosine”.

Holding throughout (experiment): DAPPL (digital affinity profiling via proximity ligation, sequencing); 10 mM Tris-HCl pH 7.5, 50 mM NaCl, 1 mM DTT, 4% glycerol, room temperature, 30 min; GST-TFs on glutathione beads, 16-mer random dsDNA library, 0.1% formaldehyde crosslink after washing; high values mean tight binding
In one test the target is T1, FEV (Homo sapiens, UniProt Q99581 1-238).
T1 sequence: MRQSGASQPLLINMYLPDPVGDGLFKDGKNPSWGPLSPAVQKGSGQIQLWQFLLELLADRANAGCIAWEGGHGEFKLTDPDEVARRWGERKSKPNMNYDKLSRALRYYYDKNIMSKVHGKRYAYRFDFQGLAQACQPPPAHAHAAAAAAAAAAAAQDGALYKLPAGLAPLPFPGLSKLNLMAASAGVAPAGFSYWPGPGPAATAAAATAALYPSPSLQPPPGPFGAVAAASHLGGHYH
As to conditions: protein: recombinant; tags: N-terminal GST; dsDNA, one strand shown. Summed up:
(§1)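 Human transcription factors fused to GST were expressed in yeast, captured on glutathione beads, given DNA barcodes and pooled with a GST-only negative control. Pools were incubated with 200 nmole of a 16-mer random double-stranded DNA library in Tris/NaCl/DTT/glycerol buffer at room temperature for 30 min. They were then washed, crosslinked with 0.1% formaldehyde, proximity-ligated (BsaI/T4 ligase, 1 h, 37 °C), PCR-amplified and sequenced on an Illumina NextSeq500. Binding signal is each 6-mer's read frequency for a factor divided by its frequency for the GST control.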

The target in another test is ETV5 (Homo sapiens, UniProt P41161 1-510). To be noted: protein: recombinant; tags: N-terminal GST; dsDNA, one strand shown. Summed up:
as §1

The next test has as its target HSF1 (Homo sapiens, UniProt Q00613 1-529). To be noted: protein: recombinant; tags: N-terminal GST; chain copies: 3; dsDNA, one strand shown. Summed up:
as §1

A further test deals with T2, SPIC (Homo sapiens, UniProt Q8N5J4 1-248).
T2 sequence: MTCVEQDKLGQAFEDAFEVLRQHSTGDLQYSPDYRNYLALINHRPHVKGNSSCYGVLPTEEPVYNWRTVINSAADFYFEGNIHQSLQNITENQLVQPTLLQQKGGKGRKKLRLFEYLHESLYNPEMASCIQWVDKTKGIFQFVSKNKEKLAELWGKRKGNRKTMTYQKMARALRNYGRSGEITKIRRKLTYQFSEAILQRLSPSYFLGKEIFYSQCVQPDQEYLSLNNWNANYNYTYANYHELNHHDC
As to conditions: protein: recombinant; tags: N-terminal GST; dsDNA, one strand shown. Summed up: as §1

In a further test the target is ELF4 (Homo sapiens, UniProt Q99607 1-663). To be noted: protein: recombinant; tags: N-terminal GST; dsDNA, one strand shown. Summed up:
as §1

A further test concerns the target T3, ELK4 (Homo sapiens, UniProt P28324-2 1-405).
T3 sequence: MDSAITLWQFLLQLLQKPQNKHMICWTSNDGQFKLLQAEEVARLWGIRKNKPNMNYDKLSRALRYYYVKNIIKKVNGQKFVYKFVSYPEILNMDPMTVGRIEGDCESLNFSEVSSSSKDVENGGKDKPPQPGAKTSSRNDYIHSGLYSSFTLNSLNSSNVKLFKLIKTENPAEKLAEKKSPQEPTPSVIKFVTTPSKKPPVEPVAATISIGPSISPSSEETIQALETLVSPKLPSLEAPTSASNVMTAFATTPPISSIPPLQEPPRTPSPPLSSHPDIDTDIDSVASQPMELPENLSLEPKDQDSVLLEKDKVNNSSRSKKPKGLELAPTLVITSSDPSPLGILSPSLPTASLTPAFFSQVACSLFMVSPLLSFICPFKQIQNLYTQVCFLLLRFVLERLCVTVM
As to conditions: protein: recombinant; tags: N-terminal GST; dsDNA, one strand shown. Summed up: as §1

The next test has as its target T4, ETV2 (Homo sapiens, UniProt O00321 1-342).
T4 sequence: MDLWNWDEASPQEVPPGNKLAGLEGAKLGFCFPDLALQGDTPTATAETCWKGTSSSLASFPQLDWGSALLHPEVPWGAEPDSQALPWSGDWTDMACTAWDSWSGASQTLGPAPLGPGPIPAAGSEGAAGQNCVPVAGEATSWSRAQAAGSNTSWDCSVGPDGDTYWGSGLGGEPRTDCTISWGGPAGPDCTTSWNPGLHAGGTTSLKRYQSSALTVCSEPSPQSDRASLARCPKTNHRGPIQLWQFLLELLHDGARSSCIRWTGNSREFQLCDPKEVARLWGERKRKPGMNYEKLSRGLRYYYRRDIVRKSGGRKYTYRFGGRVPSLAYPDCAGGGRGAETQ
To be noted: protein: recombinant; tags: N-terminal GST; dsDNA, one strand shown. Summed up:
as §1

The target of another test is T5, ELF3 (Homo sapiens, UniProt P78545 1-371).
T5 sequence: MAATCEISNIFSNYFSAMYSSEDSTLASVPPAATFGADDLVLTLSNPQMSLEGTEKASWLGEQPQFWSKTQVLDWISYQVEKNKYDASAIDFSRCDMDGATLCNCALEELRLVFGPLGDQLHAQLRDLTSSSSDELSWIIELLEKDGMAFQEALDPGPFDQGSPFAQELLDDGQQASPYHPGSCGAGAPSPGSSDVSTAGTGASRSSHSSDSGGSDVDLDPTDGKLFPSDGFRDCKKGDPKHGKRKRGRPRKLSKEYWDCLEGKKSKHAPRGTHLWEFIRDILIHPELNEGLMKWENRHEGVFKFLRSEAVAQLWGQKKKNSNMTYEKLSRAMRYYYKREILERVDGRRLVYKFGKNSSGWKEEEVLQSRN
As to conditions: protein: recombinant; tags: N-terminal GST; dsDNA, one strand shown. Summed up:
as §1

The target of another test is CRX (Homo sapiens, UniProt O43186 1-299). To be noted: protein: recombinant; tags: N-terminal GST; dsDNA, one strand shown. Summed up: as §1
Sequence of CRX (O43186 whole entry): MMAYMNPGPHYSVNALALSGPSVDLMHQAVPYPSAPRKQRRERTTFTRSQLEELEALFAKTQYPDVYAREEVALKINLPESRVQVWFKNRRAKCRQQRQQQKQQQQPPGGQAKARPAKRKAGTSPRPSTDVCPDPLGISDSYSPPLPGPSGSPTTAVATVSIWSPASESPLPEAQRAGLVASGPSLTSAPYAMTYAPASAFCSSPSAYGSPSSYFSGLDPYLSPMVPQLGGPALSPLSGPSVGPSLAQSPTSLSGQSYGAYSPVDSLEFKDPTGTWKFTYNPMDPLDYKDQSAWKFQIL
Another test deals with ETV1 (Homo sapiens, UniProt P50549 1-477). As to conditions: protein: recombinant; tags: N-terminal GST; dsDNA, one strand shown. Summed up: as §1
Sequence of ETV1 (P50549 whole entry): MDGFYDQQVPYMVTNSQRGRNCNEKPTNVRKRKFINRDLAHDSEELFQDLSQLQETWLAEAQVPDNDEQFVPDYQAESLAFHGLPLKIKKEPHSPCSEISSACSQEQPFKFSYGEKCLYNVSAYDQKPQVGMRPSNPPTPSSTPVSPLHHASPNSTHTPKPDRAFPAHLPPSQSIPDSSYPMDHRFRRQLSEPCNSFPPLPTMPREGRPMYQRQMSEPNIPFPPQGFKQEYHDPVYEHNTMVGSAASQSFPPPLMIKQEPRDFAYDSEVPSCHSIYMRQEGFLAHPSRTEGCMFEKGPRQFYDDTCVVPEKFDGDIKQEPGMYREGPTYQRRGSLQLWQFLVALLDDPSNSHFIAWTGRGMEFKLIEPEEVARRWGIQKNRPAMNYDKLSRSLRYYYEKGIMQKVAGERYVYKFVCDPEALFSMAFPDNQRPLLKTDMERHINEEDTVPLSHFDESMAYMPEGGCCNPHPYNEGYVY

Sequence of ETV5 (P41161 whole entry): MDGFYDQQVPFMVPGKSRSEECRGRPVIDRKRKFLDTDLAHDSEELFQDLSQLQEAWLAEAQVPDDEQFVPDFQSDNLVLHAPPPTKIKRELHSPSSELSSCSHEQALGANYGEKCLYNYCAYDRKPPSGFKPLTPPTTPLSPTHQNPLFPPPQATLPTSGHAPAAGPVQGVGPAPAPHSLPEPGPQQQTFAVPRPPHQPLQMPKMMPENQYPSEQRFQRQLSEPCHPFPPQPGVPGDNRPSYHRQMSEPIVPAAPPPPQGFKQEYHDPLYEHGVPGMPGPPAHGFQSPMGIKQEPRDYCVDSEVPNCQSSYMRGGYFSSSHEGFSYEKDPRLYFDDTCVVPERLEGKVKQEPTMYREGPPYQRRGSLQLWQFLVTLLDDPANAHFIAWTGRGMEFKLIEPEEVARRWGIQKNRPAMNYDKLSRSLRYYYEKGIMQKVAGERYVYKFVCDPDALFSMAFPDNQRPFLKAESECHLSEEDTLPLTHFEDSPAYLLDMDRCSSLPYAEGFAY
Sequence of ELF4 (Q99607 whole entry): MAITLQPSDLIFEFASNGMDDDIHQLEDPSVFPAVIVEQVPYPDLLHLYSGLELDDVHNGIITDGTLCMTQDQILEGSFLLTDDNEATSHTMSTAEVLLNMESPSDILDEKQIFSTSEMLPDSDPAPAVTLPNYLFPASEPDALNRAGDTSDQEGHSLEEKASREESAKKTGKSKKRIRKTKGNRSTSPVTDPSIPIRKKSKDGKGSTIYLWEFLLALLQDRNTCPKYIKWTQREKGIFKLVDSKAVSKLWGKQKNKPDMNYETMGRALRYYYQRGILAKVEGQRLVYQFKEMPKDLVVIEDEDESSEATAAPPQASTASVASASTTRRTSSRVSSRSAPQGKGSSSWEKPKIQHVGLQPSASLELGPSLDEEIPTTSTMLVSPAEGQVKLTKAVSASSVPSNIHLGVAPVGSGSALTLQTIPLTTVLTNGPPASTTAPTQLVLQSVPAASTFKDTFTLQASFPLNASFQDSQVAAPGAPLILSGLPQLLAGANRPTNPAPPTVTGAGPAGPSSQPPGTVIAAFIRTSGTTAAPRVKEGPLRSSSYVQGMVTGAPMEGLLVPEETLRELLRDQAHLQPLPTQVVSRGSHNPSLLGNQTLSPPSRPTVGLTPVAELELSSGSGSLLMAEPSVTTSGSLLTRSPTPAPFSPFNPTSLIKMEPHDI
Sequence of HSF1 (Q00613 whole entry): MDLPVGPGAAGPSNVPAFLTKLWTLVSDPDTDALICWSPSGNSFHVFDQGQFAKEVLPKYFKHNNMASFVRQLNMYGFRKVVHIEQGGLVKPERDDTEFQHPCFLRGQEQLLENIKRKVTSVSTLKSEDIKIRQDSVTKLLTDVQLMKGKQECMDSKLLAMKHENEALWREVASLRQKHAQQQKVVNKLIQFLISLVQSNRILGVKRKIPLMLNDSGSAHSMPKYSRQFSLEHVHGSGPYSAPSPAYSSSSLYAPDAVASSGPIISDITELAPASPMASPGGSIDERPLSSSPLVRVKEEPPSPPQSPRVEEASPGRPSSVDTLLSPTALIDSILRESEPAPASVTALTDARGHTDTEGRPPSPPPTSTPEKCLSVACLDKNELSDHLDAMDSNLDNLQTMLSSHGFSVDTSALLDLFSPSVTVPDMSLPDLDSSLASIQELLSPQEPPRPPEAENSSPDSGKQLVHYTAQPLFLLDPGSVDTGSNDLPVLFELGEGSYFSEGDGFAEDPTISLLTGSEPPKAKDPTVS

In the case of TTAGGG, the binding signal in the test with FEV was 1.13 fold enrichment (6-mer frequency, TF over GST control); in the test with ETV5 it was 1.16 fold enrichment (6-mer frequency, TF over GST control); in the test with HSF1, 1.48 fold enrichment (6-mer frequency, TF over GST control); in the test with SPIC, 1.04 fold enrichment (6-mer frequency, TF over GST control); with ELF4, 1.16 fold enrichment (6-mer frequency, TF over GST control); in the test with ELK4, 1.02 fold enrichment (6-mer frequency, TF over GST control). Besides, the binding signal with ETV2 is 1.15 fold enrichment (6-mer frequency, TF over GST control); with ELF3, 1.2 fold enrichment (6-mer frequency, TF over GST control); with CRX, 2.19 fold enrichment (6-mer frequency, TF over GST control); with ETV1, 1.03 fold enrichment (6-mer frequency, TF over GST control).

Consider TGAACT, for which the binding signal was 1.28 fold enrichment (6-mer frequency, TF over GST control) with FEV; 1.19 fold enrichment (6-mer frequency, TF over GST control) in the test with ETV5; 1.19 fold enrichment (6-mer frequency, TF over GST control) with HSF1; 1.34 fold enrichment (6-mer frequency, TF over GST control) with SPIC; 1.23 fold enrichment (6-mer frequency, TF over GST control) with ELF4; 1.22 fold enrichment (6-mer frequency, TF over GST control) with ELK4. Also, the binding signal is 1.2 fold enrichment (6-mer frequency, TF over GST control) with ETV2; 1.11 fold enrichment (6-mer frequency, TF over GST control) in the test with ELF3; 1.12 fold enrichment (6-mer frequency, TF over GST control) in the test with CRX; 1.24 fold enrichment (6-mer frequency, TF over GST control) with ETV1.

ACTACC: the binding signal was 1.55 fold enrichment (6-mer frequency, TF over GST control) with FEV; 1.64 fold enrichment (6-mer frequency, TF over GST control) in the test with ETV5; 1.09 fold enrichment (6-mer frequency, TF over GST control) in the test with HSF1; 1.58 fold enrichment (6-mer frequency, TF over GST control) with SPIC; 1.66 fold enrichment (6-mer frequency, TF over GST control) with ELF4; 1.59 fold enrichment (6-mer frequency, TF over GST control) in the test with ELK4. Also, the binding signal was 1.72 fold enrichment (6-mer frequency, TF over GST control) with ETV2; 1.58 fold enrichment (6-mer frequency, TF over GST control) with ELF3; 1.1 fold enrichment (6-mer frequency, TF over GST control) in the test with CRX; 1.59 fold enrichment (6-mer frequency, TF over GST control) with ETV1.

With CTTGTA, the binding signal with FEV is 1.32 fold enrichment (6-mer frequency, TF over GST control); with ETV5 it was 1.33 fold enrichment (6-mer frequency, TF over GST control); with HSF1, 1.34 fold enrichment (6-mer frequency, TF over GST control); with SPIC, 1.22 fold enrichment (6-mer frequency, TF over GST control); with ELF4, 1.37 fold enrichment (6-mer frequency, TF over GST control); with ELK4, 1.64 fold enrichment (6-mer frequency, TF over GST control). The binding signal with ETV2 was 1.41 fold enrichment (6-mer frequency, TF over GST control); in the test with ELF3, 1.27 fold enrichment (6-mer frequency, TF over GST control); with CRX, 1.27 fold enrichment (6-mer frequency, TF over GST control); with ETV1 it was 1.41 fold enrichment (6-mer frequency, TF over GST control).

For AGCAAT, the binding signal is 1.08 fold enrichment (6-mer frequency, TF over GST control) with FEV; 1.14 fold enrichment (6-mer frequency, TF over GST control) in the test with ETV5; 1.1 fold enrichment (6-mer frequency, TF over GST control) with HSF1; 1.05 fold enrichment (6-mer frequency, TF over GST control) with SPIC; 1.2 fold enrichment (6-mer frequency, TF over GST control) with ELF4; 1.14 fold enrichment (6-mer frequency, TF over GST control) with ELK4. The binding signal in the test with ETV2 was 1.14 fold enrichment (6-mer frequency, TF over GST control); with ELF3, 1.13 fold enrichment (6-mer frequency, TF over GST control); with CRX it was 1.06 fold enrichment (6-mer frequency, TF over GST control); with ETV1, 1.09 fold enrichment (6-mer frequency, TF over GST control).

For the sequence AACCCG, the binding signal is 1.44 fold enrichment (6-mer frequency, TF over GST control) in the test with FEV; 1.51 fold enrichment (6-mer frequency, TF over GST control) in the test with ETV5; 1.07 fold enrichment (6-mer frequency, TF over GST control) with HSF1; 1.47 fold enrichment (6-mer frequency, TF over GST control) with SPIC; 1.51 fold enrichment (6-mer frequency, TF over GST control) with ELF4; 1.26 fold enrichment (6-mer frequency, TF over GST control) in the test with ELK4. Further, the binding signal with ETV2 was 1.47 fold enrichment (6-mer frequency, TF over GST control); with ELF3 it was 1.6 fold enrichment (6-mer frequency, TF over GST control); in the test with CRX, 1.2 fold enrichment (6-mer frequency, TF over GST control); with ETV1, 1.58 fold enrichment (6-mer frequency, TF over GST control).

As for GTTTTT, the binding signal with FEV was 1.23 fold enrichment (6-mer frequency, TF over GST control); with ETV5, 1.31 fold enrichment (6-mer frequency, TF over GST control); with HSF1, 1.21 fold enrichment (6-mer frequency, TF over GST control); in the test with SPIC, 1.41 fold enrichment (6-mer frequency, TF over GST control); with ELF4, 1.33 fold enrichment (6-mer frequency, TF over GST control); in the test with ELK4, 1.32 fold enrichment (6-mer frequency, TF over GST control). Also, the binding signal in the test with ETV2 was 1.38 fold enrichment (6-mer frequency, TF over GST control); with ELF3 it was 1.29 fold enrichment (6-mer frequency, TF over GST control); with CRX, 1.13 fold enrichment (6-mer frequency, TF over GST control); with ETV1, 1.24 fold enrichment (6-mer frequency, TF over GST control).

With TTGAAT, the binding signal is 1.03 fold enrichment (6-mer frequency, TF over GST control) in the test with FEV; 1.07 fold enrichment (6-mer frequency, TF over GST control) in the test with ETV5; 1.09 fold enrichment (6-mer frequency, TF over GST control) with HSF1; 1.16 fold enrichment (6-mer frequency, TF over GST control) with SPIC; 1.12 fold enrichment (6-mer frequency, TF over GST control) in the test with ELF4; 1.05 fold enrichment (6-mer frequency, TF over GST control) with ELK4. The binding signal in the test with ETV2 is 1.04 fold enrichment (6-mer frequency, TF over GST control); with ELF3 it was 1.1 fold enrichment (6-mer frequency, TF over GST control); with CRX it was 1.17 fold enrichment (6-mer frequency, TF over GST control); with ETV1, 1.11 fold enrichment (6-mer frequency, TF over GST control).
